The values that follow come from PubChem BioAssay (EPA / NIEHS).

Experiment [1] deals with Type-1 angiotensin II receptor (Homo sapiens) (UniProt P30556). Nature of the experiment: NVS_GPCR_hAT1: NovaScreen (NVS) G Protein-Coupled Receptor Assay for human Angiotensin II receptor type 1 (AT1) (AID 2283263). Summed up: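 Membranes from KAN-TS cells; radioligand competitive displacement, 3 h, filtration and scintillation counting. Single-point duplicate screen at 25 uM, then concentration-response up to 50 uM for hits; loss of signal fitted versus DMSO.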

Experiment [2] addresses human Endothelin Receptor Type A (ETA), EDNRA (gene 1909) (UniProt P25101). As to the kind of experiment: NVS_GPCR_hETA: NovaScreen (NVS) G Protein-Coupled Receptor Assay for human Endothelin Receptor Type A (ETA) (AID 2283265). Put shortly: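 Cell-free radioligand displacement using SH-SY5Y-derived protein, 3 h incubation, filter-based scintillation counting. Primary screen in duplicate at 25 uM; actives then run in concentration-response up to 50 uM; loss of binding fitted versus DMSO.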

In experiment [3] the target is human Endothelin Receptor Type B (ETB), EDNRB (gene 1910) (UniProt P24530). As to the kind of experiment: NVS_GPCR_hETB: NovaScreen (NVS) G Protein-Coupled Receptor Assay for human Endothelin Receptor Type B (ETB) (AID 2283267). Put shortly: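 Human astrocytoma cell membranes; radioligand competitive binding read by filter scintillation counting 4 hours after dosing. Single-concentration duplicate screen at 25 uM, then singleton concentration-response up to 50 uM; loss of signal versus DMSO.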

SMILES strings stand for the structures. Records with an inconclusive call do not appear. Active and inactive are the calls of the source. Rule for the calls: active = hit-call score of the fitted dose curve at least 0.9, where 1 is the maximum; inconclusive = response in the unintended direction; inactive = score below 0.9.

Chain of human Endothelin Receptor Type A (ETA), EDNRA (gene 1909) (P25101 whole entry, looked up): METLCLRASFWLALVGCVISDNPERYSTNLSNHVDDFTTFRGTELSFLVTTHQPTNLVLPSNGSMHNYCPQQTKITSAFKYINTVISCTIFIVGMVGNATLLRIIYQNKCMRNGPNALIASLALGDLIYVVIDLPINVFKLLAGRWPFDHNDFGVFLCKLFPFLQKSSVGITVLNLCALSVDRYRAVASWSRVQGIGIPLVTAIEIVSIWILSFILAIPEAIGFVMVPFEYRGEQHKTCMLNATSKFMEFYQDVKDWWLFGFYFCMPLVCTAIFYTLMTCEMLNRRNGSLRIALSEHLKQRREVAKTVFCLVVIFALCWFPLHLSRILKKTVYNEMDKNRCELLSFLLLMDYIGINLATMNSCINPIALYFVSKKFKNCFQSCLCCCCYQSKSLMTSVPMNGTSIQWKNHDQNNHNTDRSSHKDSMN
Chain of human Endothelin Receptor Type B (ETB), EDNRB (gene 1910) (P24530 whole entry, looked up): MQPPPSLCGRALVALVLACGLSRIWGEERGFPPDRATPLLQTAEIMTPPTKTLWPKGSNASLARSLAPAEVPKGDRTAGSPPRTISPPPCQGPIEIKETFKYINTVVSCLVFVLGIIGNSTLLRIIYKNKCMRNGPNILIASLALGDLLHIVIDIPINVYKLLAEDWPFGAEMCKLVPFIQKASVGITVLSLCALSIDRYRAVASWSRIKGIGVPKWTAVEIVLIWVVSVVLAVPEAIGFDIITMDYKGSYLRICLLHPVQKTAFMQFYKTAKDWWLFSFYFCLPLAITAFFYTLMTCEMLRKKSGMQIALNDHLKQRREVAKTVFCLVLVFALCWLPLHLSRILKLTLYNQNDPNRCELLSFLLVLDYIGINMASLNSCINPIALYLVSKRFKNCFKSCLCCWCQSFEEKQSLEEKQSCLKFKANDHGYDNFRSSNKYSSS
Chain of Type-1 angiotensin II receptor (Homo sapiens) (P30556 whole entry, looked up): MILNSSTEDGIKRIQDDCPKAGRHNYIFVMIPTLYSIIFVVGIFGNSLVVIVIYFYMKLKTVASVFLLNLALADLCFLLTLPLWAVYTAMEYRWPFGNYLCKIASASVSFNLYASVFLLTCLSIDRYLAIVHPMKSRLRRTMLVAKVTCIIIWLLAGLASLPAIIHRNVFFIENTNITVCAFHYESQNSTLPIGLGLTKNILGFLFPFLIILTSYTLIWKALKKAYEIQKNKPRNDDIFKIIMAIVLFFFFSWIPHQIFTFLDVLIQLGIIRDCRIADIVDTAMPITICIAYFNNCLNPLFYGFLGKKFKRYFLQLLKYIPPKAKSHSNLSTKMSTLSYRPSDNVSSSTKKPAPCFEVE

`CCCCC(CC)COC(=O)CC(C(=O)OCC(CC)CCCC)S(=O)(=O)O` (stereo not given): the AC50 in experiment [1] is 17700 nM (active). For `NCC1(Cc2noc(=O)[nH]2)CCCCC1`, the compound was classed as inactive in experiment [2] and in experiment [3]. With `CCCCc1ccc2c(n1)[C@@H](c1ccc(OC)cc1C[C@H](C)C(=O)O)[C@H](C(=O)O)[C@H]2c1ccc2c(c1)OCO2`, the AC50 is 4.72 nM (active) in experiment [2] and 3.61 nM (active) in experiment [3].
